The results in this text go back to PubChem BioAssay.

Test [1] can be described thus: Wnt pathway potentiators raising nuclear beta-catenin – imaging, WNT3A-conditioned medium, mouse C2C12, NPC library, primary screen (AID 1117326; in the data active means nuclear beta-catenin stimulation mostly above about 4.2%, no sharp cut-off; inactive means mostly below about 10%). To be noted: stronger effect = higher value.
Test [2] is described as follows: stimulators of insulin release from INS-1E, primary screen, cell-based, 5 mM glucose, NPC library (AID 1117329;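 active means compound raises insulin release from rat beta cells at 5 mM glucose, no numeric limit stated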). As to conditions: rat INS-1E insulin secretion, at 10 µM, stronger effect = higher value.
Test [3] can be described thus: growth inhibition of GSK3B-pretreated HCT116 cells – cell-based, CellTiter-Glo, 0.2 to 20 µM (AID 1117336). To be noted: HCT116 viability after GSK3B inhibitor, at 20 µM, stronger effect = higher value. A general note: ATP-based viability assays read luminescence as a measure of living cells.
Test [4] is described as follows: inhibition of endothelial tube formation, primary screen, imaging, VEGF stimulated, CD31 staining, tube area, NPC library (AID 1117340;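 active means compound that reduces growth-factor-driven endothelial tube area in a mixed cell culture, no cutoff stated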). As to conditions: VEGF-stimulated ADSC/ECFC co-culture, at 10 µM, stronger effect = higher value.
Test [5] in a line: GLP1 release stimulators, primary, NCI-H716, NPC library (AID 1117341;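 active means compound raises GLP1 secretion from the human gut endocrine cells, with no numeric limit stated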). As to conditions: NCI-H716 cells, at 10 µM, stronger effect = higher value.
Test [6] can be described thus: HCT116 colon cancer cell growth inhibition, primary screen, CellTiter-Glo luminescence, NPC library (AID 1117342;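 active means compounds that lower survival of HCT116 colon cancer cells in the luminescence readout, no numeric limit stated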). To be noted: at 20 µM (top of the series).
Test [7] in a line: reduced SW480 viability measured with CellTiter-Glo, NPC library, primary (AID 1117343;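 active means compounds that lower viability of the colon cancer cells in the luminescence readout, with no numeric limit stated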). To be noted: CellTiter-Glo luminescence; at 20 µM (top of the series) unless noted.
A short description of test [8]: NPC library primary testing for decreased DLD-1 cell viability via CellTiter-Glo (AID 1117346;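 active means compounds that lower survival of DLD-1 colon cancer cells in the luminescence readout, no cutoff given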). To be noted: DLD-1 viability, CellTiter-Glo luminescence; at 20 µM (top of the series).
Test [9] in a line: EMT-state selective cytotoxicity in co-culture – imaging, PC-3E GFP, TEM4-18 mCherry, primary screen (AID 1345086;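 active means compounds killing one labelled cell type while sparing the other, by normalised counts and ratio limits, not self-fluorescent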;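 on all read-outs here: cells exposed to compound for 72 h before imaging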;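 on red/green cell ratio (normalised): normalised mesenchymal count divided by normalised epithelial count so high means epithelial killing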). To be noted: PC-3E GFP / TEM4-18 mCherry co-culture, imaging cell counts, at 1 µM; for red/green cell ratio (normalised): actives lie on both sides, counts scaled to control wells, 1 = unselective.
Test [10] in a line: viability loss with induced miR-34 in A549 – imaging, A549 dox-inducible miR-34, nuclei and caspase counts, primary screen (AID 1347080;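 active means compounds whose cell count with miR-34 switched on is under 0.7 times the count with it off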). To be noted: A549 miR-34 inducible, Hoechst nuclei count, 48 h.
Test [11] deals with NAD(+) hydrolase SARM1 (Homo sapiens) (UniProt Q6SZW1). As to the kind of experiment: blocking NAD cleavage by SARM1 SAM-TIR – cell lysate, NAD-Glo luminescence (AID 1508614;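 active means compound whose remaining NAD level is above about 45 nM, limit read from the data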). To be noted: SAM-TIR HEK293T lysate NADase, at 1 µM, stronger effect = higher value.
NAD(+) hydrolase SARM1 (Homo sapiens), sequence (Q6SZW1 whole entry, looked up): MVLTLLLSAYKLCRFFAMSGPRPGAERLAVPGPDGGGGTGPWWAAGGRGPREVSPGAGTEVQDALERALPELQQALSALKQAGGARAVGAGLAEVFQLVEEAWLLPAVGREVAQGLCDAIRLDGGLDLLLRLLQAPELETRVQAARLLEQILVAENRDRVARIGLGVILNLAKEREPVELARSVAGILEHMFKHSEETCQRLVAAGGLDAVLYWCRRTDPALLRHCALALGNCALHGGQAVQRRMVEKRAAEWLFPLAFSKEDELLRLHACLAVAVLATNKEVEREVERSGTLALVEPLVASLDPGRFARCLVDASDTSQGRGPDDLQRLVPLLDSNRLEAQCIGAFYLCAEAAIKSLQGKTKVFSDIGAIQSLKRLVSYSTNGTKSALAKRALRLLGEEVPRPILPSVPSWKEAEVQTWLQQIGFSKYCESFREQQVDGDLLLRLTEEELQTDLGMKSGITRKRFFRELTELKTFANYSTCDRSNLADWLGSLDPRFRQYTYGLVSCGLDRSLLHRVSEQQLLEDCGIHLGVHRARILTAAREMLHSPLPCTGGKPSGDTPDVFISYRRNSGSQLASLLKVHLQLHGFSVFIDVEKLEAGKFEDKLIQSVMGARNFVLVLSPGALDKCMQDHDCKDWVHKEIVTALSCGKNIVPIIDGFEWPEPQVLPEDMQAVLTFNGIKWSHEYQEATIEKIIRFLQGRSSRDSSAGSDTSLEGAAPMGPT
Test [12] can be described thus: compounds altering viability of human ES cells (AID 493140; call rule not given here;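 further: cells exposed to compounds for four days before counting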). As to conditions: human embryonic stem cell survival screen; stronger effect = higher value.
A short description of test [13]: P. berghei load reduction in hepatocytes – cell-based, HepG2, luciferase luminescence, HepG2 viability, primary screen (AID 624349; in the data active means parasite load remaining mostly below about 12%, no sharp cut-off; inactive means mostly above about 10%;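 further: 100% = mean of DMSO negative control wells on the same plate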). To be noted: P. berghei liver stage in HepG2, luciferase luminescence, concentration not given here; parasite load remaining: stronger effect = lower value; viability: measured here: HepG2 viability without parasites.
Test [14] can be described thus: MELAS cybrid and Rieske KO viability enhancers – cell-based, MELAS cybrids, Rieske KO mouse fibroblasts, CellTiter-Glo, primary screen (AID 1508586;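 active means mean z-score across replicates of 1.96 or higher in either the MELAS or the Rieske mutant cell line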;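 further: z relative to plate mean and SD of compound and empty wells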). To be noted: low glucose.
The mark [15] stands for this setting: measured here: epithelial PC-3E GFP cell survival.
Where [16] appears, read: measured here: mesenchymal TEM4-18 mCherry cell survival.
Where [17] appears, read: stronger effect = lower value, cell number ratio, induced over uninduced.
Setting [18] is: measured here: relative caspase fold change +Dox/-Dox.
Setting [19] is: measured here: total cells with miR-34 induction, stronger effect = lower value.
[20] abbreviates: measured here: total cells without miR-34 induction.
Where [21] appears, read: MELAS cybrid survival, CellTiter-Glo 48 h, stronger effect = higher value.
The mark [22] stands for this setting: Rieske KO mouse fibroblast survival, CellTiter-Glo 72 h.

Structures are written as SMILES. Where “and” joins values, the source holds several entries; their conditions need not be identical. Identical values can stand only once. Calls of active or inactive are those of the source.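 How the source made its calls, unless noted: active means compounds lowering colon cancer cell viability after pretreatment blocking the GSK3B kinase; inactive means the rest.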

As for `CC(O)C(=O)O` (stereo unspecified), the nuclear beta-catenin stimulation in [1] (at 10 µM) is 2.5% (inactive); in [1] (stimulation, at 2 µM) it was 3%. The insulin secretion stimulation in test [2] was -0.6% (inactive). Also, the viability decrease in test [3] was -5.3% (inactive). The tube area decrease in test [4] was 8.4% (inactive). Further, the GLP1 secretion stimulation in [5] is 3.4% (inactive). The inhibition of viability in test [6] is 2.73% (inactive). Also, the viability decrease (inhibition) was -11.7% (inactive) in [7] and -8.5% (inactive) in test [8]. Moreover, in test [9], the red/green cell ratio (normalised) is 1.08 (inactive). Further, the normalised cell number was 1.05 in [9] (setting [15]) and 1.14 in test [9] (setting [16]). Further, the fold change in [10] (setting [17]) is 0.885 (inactive); in test [10] (setting [18]), 0.852. Besides, the results for the cell count in [10] (setting [19]) and in test [10] (setting [20]) were 8900 and 10100, respectively. Also, the remaining NAD in test [11] was 10 nM (inactive).

For `COc1ccc(Cc2cnc(N)nc2N)cc1OC`, the nuclear beta-catenin stimulation in [1] (at 10 µM) was -0.5% (inactive); in [1] (stimulation, at 2 µM) it was -0.6%. Besides, in test [2], the insulin secretion stimulation is 0.9% (inactive). Besides, in test [3], the viability decrease is -3.05% (inactive). For the same compound, the tube area decrease in test [4] was -28.9% (inactive). Also, the GLP1 secretion stimulation in test [5] is 2.9% (inactive). In addition, the inhibition of viability in test [6] was -12.4% (inactive). Moreover, the results for the viability decrease (inhibition) in test [7] and in test [8] were 6.9% (inactive) and -5.4% (inactive), respectively. Moreover, the red/green cell ratio (normalised) in test [9] is 1.2 (inactive). Further, the results for the normalised cell number in test [9] (setting [15]) and in test [9] (setting [16]) were 1.03 and 1.23, respectively. The fold change was 1.04 (inactive) in [10] (setting [17]) and 0.896 in test [10] (setting [18]). The cell count turned out to be 9080 in test [10] (setting [19]) and 8710 in [10] (setting [20]). The remaining NAD in [11] is 10 nM (inactive).

The term viability denotes a read-out of living cells in per cent, often relative to untreated cells. Turning to `CCCCCCC[N+](CC)(CC)CCCCc1ccc(Cl)cc1`, the survival in [12] was 0.5 (inactive). The parasite load remaining in [13] is 34.3% (inactive) and 96.8% (inactive). For the same compound, the viability in test [13] was 48.5% and 90.6%. In addition, the nuclear beta-catenin stimulation in [1] (at 10 µM) was 1.5% (inactive); in [1] (stimulation, at 2 µM) it was 0.5%. For the same compound, in test [2], the insulin secretion stimulation was 1% (inactive). Besides, the viability decrease in test [3] is 95.1% (active). Moreover, the tube area decrease in test [4] was 83.4% (active). Further, the GLP1 secretion stimulation in test [5] is 7.2% (inactive). For the same compound, the inhibition of viability in test [6] is 79.1% (active). The values for the viability decrease (inhibition) in test [7] and in [8] were 60.9% (active) and 75.4% (active), respectively. The red/green cell ratio (normalised) in test [9] is 0.92 (inactive). In addition, the normalised cell number in test [9] (setting [15]) came to 0.97; in [9] (setting [16]), 0.89. The fold change was 0.718 (inactive) in test [10] (setting [17]) and 1.54 in test [10] (setting [18]). For the same compound, the cell count in test [10] (setting [19]) came out at 6720; in test [10] (setting [20]) it was 9350. Also, the z-score in test [14] (setting [21]) is -3 (inactive); in [14] (setting [22]), -0.71.

For the compound `CC(=O)N[C@@H](CC(C)C)C(=O)O`, in [12], the survival is 3.17 (inactive). In test [13], the parasite load remaining was 73.5% (inactive) and 218% (inactive). Besides, the viability in [13] is 98.8% and 70.6%. Moreover, the nuclear beta-catenin stimulation is 0% (inactive) in test [1] (at 10 µM) and 1.3% in [1] (stimulation, at 2 µM). The insulin secretion stimulation in test [2] is -1% (inactive). Also, the viability decrease in test [3] is -27.2% (inactive). Also, in [4], the tube area decrease is -4.7% (inactive). Besides, the GLP1 secretion stimulation in test [5] is -1.9% (inactive). The inhibition of viability in [6] was -7.5% (inactive). The viability decrease (inhibition) in test [7] was 28% (inactive); in [8], -12.9% (inactive). Further, the red/green cell ratio (normalised) in [9] was 0.81 (inactive). Besides, the normalised cell number in [9] (setting [15]) amounted to 1.12; in test [9] (setting [16]), 0.91. The values for the fold change in test [10] (setting [17]) and in test [10] (setting [18]) were 0.893 (inactive) and 1.09, respectively. Further, the cell count in test [10] (setting [19]) was 9170; in [10] (setting [20]), 10300. Besides, the z-score in test [14] (setting [21]) was 0.637 (inactive); in test [14] (setting [22]), -0.175.
